For part of these data: Measured potencies and affinities stand elsewhere. Activity calls are given as the source filed them.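 The calls were made as follows, unless noted: active = membrane potential signal rise above negative control mean plus 3 SD in both duplicates, also active in the earlier TRPC4 screen; inactive = the rest.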
Legend:
[1] = system: TRPC4 beta (transient receptor potential cation channel C4), mouse; assay: TRPC4 cation channel opening, retest – cell-based, Fluo4 calcium, HEK293 TRPC4beta/mu-opioid, duplicates, 10 µM, confirmation (AID 2426;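 active = fluorescence ratio normalized to control raised more than 50% in primary screen plus both repeat runs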;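 as to activation: percent rise of integrated ratio over buffer wells lacking compound which define 0%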); conditions: Fluo4 calcium fluorescence, at 10 µM; stronger effect = higher value
[2] = system: transient receptor potential cation channel C4 beta (TRPC4), mouse; assay: TRPC4 cation channel opening, second retest – cell-based, second round, Fluo4, HEK293 TRPC4beta/mu-opioid, 1 µM, confirmation (AID 2461;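 active = primary screen active and over 50% activation in each of two duplicate runs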;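 as to activation: 0% = wells without test compound as baseline of integrated fluorescence ratio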); conditions: Fluo4 calcium fluorescence, at 1 µM; stronger effect = higher value
[3] = system: TRPC4 (transient receptor potential cation channel C4 beta), mouse; assay: potentiation of DAMGO EC20 TRPC4 response – cell-based, second round, Fluo-4, HEK293 TRPC4beta/mu-opioid, 1 µM, confirmation (AID 2554;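 active = primary screen hit whose fluorescence ratio, in both repeats, exceeds the weak agonist control mean by 3 SD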); conditions: DAMGO EC20, Fluo-4 calcium flux, at 1 µM; stronger effect = higher value
[4] = system: TRPC4 beta (transient receptor potential cation channel C4), mouse; assay: potentiation of DAMGO EC20 TRPC4 response – cell-based, Fluo-4, HEK293 TRPC4beta/mu-opioid, confirmation (AID 2555;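 active = primary screen hit whose calcium fluorescence ratio, in both repeats, exceeds the weak agonist control mean by 3 SD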); conditions: DAMGO EC20, Fluo-4 calcium flux, at 10 µM; stronger effect = higher value
[5] = target: Short transient receptor potential channel 4 (Mus musculus) (UniProt Q9QUQ5); assay: blockers of DAMGO-evoked TRPC4 calcium flux – cell-based, Fluo4, HEK293 TRPC4beta/mu-opioid, confirmation (AID 2636;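 active = calcium signal cut by more than 3 SD below the full-agonist control yet still positive, in both repeats and the earlier primary screen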); conditions: at 10 µM; stronger effect = higher value
[6] = target: Short transient receptor potential channel 4 (Mus musculus) (UniProt Q9QUQ5); assay: blockers of DAMGO-evoked TRPC4 calcium flux – cell-based, second round, Fluo4, HEK293 TRPC4beta/mu-opioid, 1 µM, confirmation (AID 2637;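 active = calcium signal ratio cut to more than 3 SD under the fully stimulated control mean yet still positive, in both repeats and the primary screen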); conditions: at 1 µM; stronger effect = higher value
[7] = target: Short transient receptor potential channel 4 (Mus musculus) (UniProt Q9QUQ5); assay: potentiation of DAMGO-evoked TRPC4 calcium signal – cell-based, HEK293 TRPC4/mu-opioid, Fluo-4 calcium, EC20 DAMGO, dose response (AID 434941;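 active = earlier screen potentiator hit that boosts the TRPC4 ion channel at some dose, with a dose response; inactive = no potentiation, no dose response, or not a prior hit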;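 also: calcium entry triggered by an EC20 dose of DAMGO at the co-expressed mu-opioid receptor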)
[8] = target: Short transient receptor potential channel 4 (Mus musculus) (UniProt Q9QUQ5); assay: block of DAMGO-driven TRPC4 calcium entry – cell-based, HEK293 TRPC4/mu-opioid, Fluo-4 calcium, dose response (AID 434942;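 active = primary screen inhibitor hit that blocks the TRPC4 channel at some tested dose, yielding a dose curve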)
[9] = target: Short transient receptor potential channel 6 (Mus musculus) (UniProt Q61143); assay: TRPC6 blockade by TRPC4 inhibitor hits – cell-based, HEK293, membrane potential dye, duplicate, selectivity assay for TRPC4 inhibitor project, confirmation (AID 434948;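 active = active in primary screen and both duplicates, each dropping signal beyond three positive-control SD with fluorescence still positive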); conditions: HEK293 TRPC6, membrane potential dye fluorescence, at 10 µM, stimulated with maximal-effect acetylcholine; stronger effect = higher value
[10] = target: Short transient receptor potential channel 6 (Mus musculus) (UniProt Q61143); assay: TRPC6 opening by TRPC4 activator hits – cell-based, HEK293, membrane potential dye, duplicate, selectivity assay for TRPC4 activator project, confirmation (AID 434950); conditions: HEK293 TRPC6, membrane potential fluorescence, at 10 µM; activation: stronger effect = higher value; outcome: activation;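 as to activation: 0% = buffer only wells and 100% = acetylcholine maximal-effect wells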
[11] = target: Short transient receptor potential channel 6 (Mus musculus) (UniProt Q61143); assay: positive modulators of mouse TRPC6 channel – HEK293 cells, membrane potential dye, duplicate, selectivity assay for TRPC4 potentiator project, confirmation (AID 434952;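 active = compound raising the membrane signal above positive-control mean plus 3 SD in both repeats, and a primary screen hit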); conditions: HEK293 TRPC6, membrane potential dye fluorescence, at 10 µM, maximal acetylcholine added after compound; stronger effect = higher value
[12] = target: Short transient receptor potential channel 4 (Mus musculus) (UniProt Q9QUQ5); assay: calcium flux activators in TRPC4/5HT1a cells, counter-screen for TRPC4 activator project, cell-based, second counter screen, HEK293 TRPC4/5HT1a, Fluo-4 (AID 434977;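 active = calcium signal rise above buffer-control mean plus 5 SD in both duplicates, and also a hit in the primary screen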;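 as to activation: plate controls were assay buffer for no effect and maximal serotonin response for full effect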); conditions: Fluo-4 calcium flux, at 10 µM; stronger effect = higher value
[13] = serotonin-gated TRPC4 signal block – cell-based, second counter screen, HEK293 TRPC4/5HT1a, Fluo-4, counter-screen for TRPC4 inhibitor project, confirmation (AID 434978;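 active = primary screen active whose calcium signal fell more than 3 SD beyond the full-serotonin control mean in both duplicate plates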;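 also: serotonin given first at submaximal then at maximal dose after compound preincubation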); conditions: Fluo-4 calcium flux, at 10 µM, serotonin added to trigger calcium flux; stronger effect = higher value
[14] = system: TRPC4 (mouse), co-expressed with 5HT1a in HEK293; assay: enhancement of serotonin-evoked TRPC4 response – cell-based, second counter screen, HEK293 TRPC4/5HT1a, Fluo-4, counter-screen for TRPC4 potentiator project, confirmation (AID 434979;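 active = signal rise over 3 SD above mean of control wells given weak agonist, in both repeats and first screen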); conditions: Fluo-4 calcium flux, at 10 µM, serotonin added at its EC20 dose; stronger effect = higher value
[15] = nonspecific calcium rise without TRPC4 – cell-based, HEK293 mu-opioid receptor line, counter-screen for TRPC4 activator project, confirmation (AID 449723;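 active = hit in primary screen, with calcium signal over 5 SD above buffer well mean in both duplicates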;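 also: counter screen cells carry the mu-opioid receptor alone and lack TRPC4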); conditions: HEK293 mu-opioid cells, Fluo-4 calcium fluorescence, at 10 µM; stronger effect = higher value
[16] = nonspecific potentiation of DAMGO calcium response – cell-based, HEK293 mu-opioid receptor line, counter-screen for TRPC4 allosteric potentiator project, confirmation (AID 449724;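 active = calcium signal rise more than 3 SD above the low-dose agonist control mean, in both duplicate plates and the primary screen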); conditions: HEK293 mu-opioid receptor cells, Fluo-4 calcium flux, at 10 µM, compound added before EC20 DAMGO stimulus; stronger effect = higher value

Chain of Short transient receptor potential channel 4 (Mus musculus) (Q9QUQ5 whole entry, looked up): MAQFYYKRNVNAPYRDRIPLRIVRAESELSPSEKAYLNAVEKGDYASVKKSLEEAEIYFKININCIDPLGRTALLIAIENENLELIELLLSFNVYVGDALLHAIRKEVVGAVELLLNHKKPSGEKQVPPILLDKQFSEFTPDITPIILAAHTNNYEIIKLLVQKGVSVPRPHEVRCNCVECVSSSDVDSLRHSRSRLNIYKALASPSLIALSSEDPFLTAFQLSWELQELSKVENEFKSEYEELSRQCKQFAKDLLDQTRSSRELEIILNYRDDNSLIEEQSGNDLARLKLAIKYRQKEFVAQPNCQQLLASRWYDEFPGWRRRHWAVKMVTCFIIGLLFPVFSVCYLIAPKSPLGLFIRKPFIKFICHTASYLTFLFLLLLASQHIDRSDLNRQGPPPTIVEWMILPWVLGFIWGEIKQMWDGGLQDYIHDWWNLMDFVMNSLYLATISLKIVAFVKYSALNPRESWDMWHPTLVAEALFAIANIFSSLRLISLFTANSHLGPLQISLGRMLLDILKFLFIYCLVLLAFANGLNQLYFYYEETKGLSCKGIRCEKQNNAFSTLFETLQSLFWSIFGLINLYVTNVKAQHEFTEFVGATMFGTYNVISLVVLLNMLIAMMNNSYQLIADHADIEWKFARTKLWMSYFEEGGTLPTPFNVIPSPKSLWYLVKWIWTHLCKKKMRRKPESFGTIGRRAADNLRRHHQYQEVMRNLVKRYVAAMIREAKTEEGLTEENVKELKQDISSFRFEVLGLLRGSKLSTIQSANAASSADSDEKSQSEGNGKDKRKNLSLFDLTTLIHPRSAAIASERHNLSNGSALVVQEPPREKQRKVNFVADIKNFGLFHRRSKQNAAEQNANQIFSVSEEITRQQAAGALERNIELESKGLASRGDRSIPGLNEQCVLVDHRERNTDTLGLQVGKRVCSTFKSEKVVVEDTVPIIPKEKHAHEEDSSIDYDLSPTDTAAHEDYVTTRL
Chain of Short transient receptor potential channel 6 (Mus musculus) (Q61143 whole entry, looked up): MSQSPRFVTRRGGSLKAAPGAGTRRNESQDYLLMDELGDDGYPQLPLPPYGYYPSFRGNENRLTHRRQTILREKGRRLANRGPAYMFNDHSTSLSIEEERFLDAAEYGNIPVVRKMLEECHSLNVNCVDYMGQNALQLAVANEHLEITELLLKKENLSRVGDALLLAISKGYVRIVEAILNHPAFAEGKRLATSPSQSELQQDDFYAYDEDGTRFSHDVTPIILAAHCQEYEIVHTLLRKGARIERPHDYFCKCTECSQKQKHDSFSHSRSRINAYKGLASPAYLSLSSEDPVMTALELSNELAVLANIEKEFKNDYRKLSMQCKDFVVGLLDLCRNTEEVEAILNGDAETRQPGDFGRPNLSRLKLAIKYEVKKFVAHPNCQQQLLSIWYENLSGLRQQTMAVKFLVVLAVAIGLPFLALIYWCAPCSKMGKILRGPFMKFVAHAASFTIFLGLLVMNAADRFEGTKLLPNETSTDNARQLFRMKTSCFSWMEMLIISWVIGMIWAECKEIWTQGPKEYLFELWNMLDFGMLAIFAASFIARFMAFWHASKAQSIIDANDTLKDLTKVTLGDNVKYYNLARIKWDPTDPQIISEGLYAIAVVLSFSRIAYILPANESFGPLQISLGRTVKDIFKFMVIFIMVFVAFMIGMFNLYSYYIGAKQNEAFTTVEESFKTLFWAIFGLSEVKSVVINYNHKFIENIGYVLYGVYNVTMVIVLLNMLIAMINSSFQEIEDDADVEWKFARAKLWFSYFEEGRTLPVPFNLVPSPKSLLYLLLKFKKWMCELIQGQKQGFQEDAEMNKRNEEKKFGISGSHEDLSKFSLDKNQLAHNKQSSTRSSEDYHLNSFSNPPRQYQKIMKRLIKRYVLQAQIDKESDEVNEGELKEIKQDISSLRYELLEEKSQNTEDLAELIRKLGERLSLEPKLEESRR

Fc1ccc(C2CCNCC2COc2ccc3c(c2)OCO3)cc1 (stereo not given)
active: activation [1] 202% | activation [12] 26.8% | activation [15] 15.8%
inactive: outcome [2] | outcome [3] | outcome [4] | outcome [5] | outcome [6] | outcome [7] | outcome [8] | outcome [9] | outcome [10] | outcome [11] | outcome [13] | outcome [14] | outcome [16]

CCOC(=O)C1(CC2CCCCO2)CCN(Cc2c(C)cc(C)cc2-n2cccn2)CC1 (stereo not given)
inactive: outcome [3] | outcome [4] | outcome [5] | outcome [6] | outcome [7] | outcome [8] | outcome [9] | outcome [11] | outcome [12] | outcome [13] | outcome [14] | outcome [15] | outcome [16]
active: activation [1] 75% | activation [2] 103% | activation [10] 62.5%

CCOC(=O)C1(CCCc2ccccc2)CCN(Cc2cn(CC)nc2C)CC1
active: activation [1] 153% | activation [2] 76% | activation [10] 84%
inactive: outcome [3] | outcome [4] | outcome [5] | outcome [6] | outcome [7] | outcome [8] | outcome [9] | outcome [11] | outcome [12] | outcome [13] | outcome [14] | outcome [15] | outcome [16]

O=C1/C(=C\c2cc(Cl)c(O)c(Cl)c2)SC(=S)N1Cc1ccccc1
active: activation [1] 118% | potentiation [4] 43% | activation [10] 1320% | potentiation, percent of control [11] 640% | activation [12] 105% | potentiation [14] 27.4% | activation [15] 248% | activation [16] 3240%
inactive: outcome [2] | outcome [3] | outcome [5] | outcome [6] | outcome [7] | outcome [8] | outcome [9] | outcome [13]

C=CCn1c(CCNC(=O)c2ccco2)nc2ccccc21
inactive: outcome [3] | outcome [4] | outcome [5] | outcome [6] | outcome [7] | outcome [8] | outcome [9] | outcome [10] | outcome [11] | outcome [13] | outcome [14] | outcome [15] | outcome [16]
active: activation [1] 165% | activation [2] 70% | activation [12] 55%

COc1ccc(-c2nc(CN3CCC(C(=O)NC4CCCC4)CC3)c(C)o2)cc1OC
active: activation [1] 152% | activation [2] 70% | activation [10] 57%
inactive: outcome [3] | outcome [4] | outcome [5] | outcome [6] | outcome [7] | outcome [8] | outcome [9] | outcome [11] | outcome [12] | outcome [13] | outcome [14] | outcome [15] | outcome [16]

CC1(C)CC(=O)c2cc(C(=O)NCc3ccco3)c(=O)n(-c3ccc(Cl)cc3)c2C1
active: activation [10] 66.5%
inactive: outcome [1] | outcome [2] | outcome [3] | outcome [4] | outcome [5] | outcome [6] | outcome [7] | outcome [8] | outcome [9] | outcome [11] | outcome [12] | outcome [13] | outcome [14] | outcome [15] | outcome [16]

Cc1ccccc1NC(=S)NCCc1ccccn1
inactive: outcome [2] | outcome [3] | outcome [4] | outcome [5] | outcome [6] | outcome [7] | outcome [8] | outcome [9] | outcome [10] | outcome [11] | outcome [13] | outcome [14] | outcome [15] | outcome [16]
active: activation [1] 143% | activation [12] 56.5%

CN(C)CCCN(C(=O)c1ccc(S(=O)(=O)N2CCCc3ccccc32)cc1)c1nc2ccc(F)cc2s1
inactive: outcome [2] | outcome [3] | outcome [4] | outcome [5] | outcome [6] | outcome [7] | outcome [8] | outcome [9] | outcome [10] | outcome [11] | outcome [12] | outcome [13] | outcome [14] | outcome [16]
active: activation [1] 134% | activation [15] 14.7%

Cc1cc(-c2ccc(C)c(S(=O)(=O)NCCCN(Cc3ccccc3)C(C)C)c2)on1
active: activation [1] 161% | activation [10] 44.5% | activation [12] 56.3%
inactive: outcome [2] | outcome [3] | outcome [4] | outcome [5] | outcome [6] | outcome [7] | outcome [8] | outcome [9] | outcome [11] | outcome [13] | outcome [14] | outcome [15] | outcome [16]

CN(CCOc1ccc(Cl)cc1)CC(O)c1ccccc1 (stereo not given)
active: activation [1] 76% | activation [10] 52.5% | activation [12] 13.9%
inactive: outcome [2] | outcome [3] | outcome [4] | outcome [5] | outcome [6] | outcome [7] | outcome [8] | outcome [9] | outcome [11] | outcome [13] | outcome [14] | outcome [15] | outcome [16]

CCOc1ccccc1CN1CCNC(=O)C1CC(=O)NCCc1ccccn1 (stereo not given)
inactive: outcome [1] | outcome [2] | outcome [3] | outcome [4] | outcome [5] | outcome [6] | outcome [7] | outcome [8] | outcome [9] | outcome [11] | outcome [13] | outcome [14] | outcome [15] | outcome [16]
active: activation [10] 23.5% | activation [12] 17.3%

CN(C)C(CNC(=O)Cc1cccc(C(F)(F)F)c1)c1ccco1 (stereo not given)
active: activation [1] 83% | activation [10] 29%
inactive: outcome [2] | outcome [3] | outcome [4] | outcome [5] | outcome [6] | outcome [7] | outcome [8] | outcome [9] | outcome [11] | outcome [12] | outcome [13] | outcome [14] | outcome [15] | outcome [16]

Clc1ccc(OCCNCCc2ccccc2)cc1
active: activation [10] 53% | activation [12] 24.4%
inactive: outcome [1] | outcome [2] | outcome [3] | outcome [4] | outcome [5] | outcome [6] | outcome [7] | outcome [8] | outcome [9] | outcome [11] | outcome [13] | outcome [14] | outcome [15] | outcome [16]

CCCCN(CC)CCNC(=O)c1cc2cc3ccc(Cl)cc3nc2o1
active: activation [1] 67% | potentiation [3] 20% | potentiation [4] 47% | activation [12] 18.8% | potentiation [14] 40.5%
inactive: outcome [2] | outcome [5] | outcome [6] | outcome [7] | outcome [8] | outcome [9] | outcome [10] | outcome [11] | outcome [13] | outcome [15] | outcome [16]
